Test results reported in PubChem BioAssay (Tox21).
Records with an inconclusive call do not appear. Active and inactive are the calls of the source. Unless noted, calls follow the shape of the dose curve; as a rule, active = well fitted curve in the direction sought with a large enough effect in the repeat runs; inconclusive = weak or mixed curves; inactive = no such curve, though single readings can be large; an effect the other way counts as inactive or inconclusive.

Tested on: estrogen-related receptor alpha (ERRalpha) with PGC-1alpha coactivator, human
Experiment: qHTS assay to identify small molecule antagonists of the estrogen related receptor signaling pathway with the pleiotropic PPARgamma coactivator (PGC) (AID 1224821; calls by dose curve; also: nearly all actives have a fitted effect of over 50% in size; also: potency is read from the fitted curve at half-maximal effect;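 as to activity change, negative = inhibition: lower luminescence signal means antagonism of PGC/ERR signalling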)
Conditions: ERR/PGC reporter cell line, luciferase, antagonist mode; series mostly up to 46.1 µM; activity change, negative = inhibition: at the top concentration
Summary of the method: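 PGC/ERR reporter cells; 6 h pre-incubation 37 C/5% CO2; pin-tool compound in DMSO, 18 h 37 C; One-Glo added, 30 min RT; luminescence read. qHTS antagonist mode.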
% is scaled to controls: 0 for no effect and ±100 for the full control effect.

| Compound | activity change, negative = inhibition | Potency |
| --- | --- | --- |
| Cn1c(=O)c2[nH]c(C3CCCC3)nc2n(C)c1=O | -4.68% (inactive) | – |
| O=C1C2C=CC=CC2=NC(=S)N1CCN1CCC(=C(c2ccc(F)cc2)c2ccc(F)cc2)CC1 (configuration not stated) | – | 25.6 µM (active) |
| c1ccc(C(NCc2cccnc2)(c2ccccc2)c2ccccc2)cc1 | – | 24.6 µM (active) |
| OCc1ccc(-c2nn(Cc3ccccc3)c3ccccc23)o1 | 34.8% (inactive) | – |
| CCN(CC)CCCCCCCCOC(=O)c1cc(OC)c(OC)c(OC)c1 | 13.3% (inactive) | – |
| O=c1ccc2c(OCCCCc3ccccc3)c3ccoc3cc2o1 | 1.24% (inactive) | – |
| COC(=O)[C@H](NC(=O)c1cc(-c2ccccc2)nc2ccccc12)c1ccccc1 | -11.8% (inactive) | – |
| c1ccc(CN2CCC3(CCCc4ccccc43)CC2)cc1 | -3.19% (inactive) | – |
| O=c1ccc2ccc(O)c(O)c2o1 | 18.2% (inactive) | – |
| CNC(=O)[C@H]1O[C@@H](n2cnc3c(NCc4cccc(I)c4)ncnc32)[C@H](O)C1O (some centres not stated) | 94.8% (inactive) | – |
| CCCCCCCC/C=C\CCCCCCCC(=O)NCCc1ccc(O)c(O)c1 | 41.9% (inactive) | – |
| COc1cccc(OC)c1OCCNCC1COc2ccccc2O1 (configuration not stated) | -21.2% (inactive) | – |
| c1ccc2c(c1)CC(N1CCN(c3cccc4c3OCCO4)CC1)C2 | -23.5% (inactive) | – |
| CN1CCc2cccc3c2C1Cc1ccc(O)c(O)c1-3 (configuration not stated) | – | 26.6 µM (active) |

Tested on: not listed separately
Experiment: qHTS assay to identify small molecule antagonists of the estrogen related receptor signaling pathway with the pleiotropic PPARgamma coactivator (PGC) cell viability counter screen (AID 1224822;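 also: viability read after 17.5 h compound exposure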)
Conditions: ERR/PGC reporter cell line viability counter screen; series mostly up to 46.1 µM; viability change, negative = cytotoxic: at the top concentration
Summary of the method: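 Cytotoxicity in the PGC/ERR cell line is assessed with CellTiter-Fluor, read as fluorescence intensity 30 min after reagent addition, following 17.5 h compound treatment at 37 C.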

| Compound | viability change, negative = cytotoxic |
| --- | --- |
| c1ccc(C(NCCNC(c2ccccc2)c2ccccc2)c2ccccc2)cc1 | -17.6% (inactive) |
| Cn1c(=O)c2[nH]c(C3CCCC3)nc2n(C)c1=O | 11.7% (inactive) |
| O=C(CCSCc1ccco1)NNC(=O)N1Cc2ccccc2Oc2ccc(Cl)cc21 | -9.66% (inactive) |
| CCCc1c(-c2ccc(O)cc2)nn(-c2ccc(O)cc2)c1-c1ccc(O)cc1 | -12.5% (inactive) |
| OCc1ccc(-c2nn(Cc3ccccc3)c3ccccc23)o1 | -5.54% (inactive) |
| Nc1ccn([C@H]2O[C@H](CO)[C@@H](O)C2(F)F)c(=O)n1 | 13.3% (inactive) |
| O=c1ccc2c(OCCCCc3ccccc3)c3ccoc3cc2o1 | 1.66% (inactive) |
| O=C(CCc1ccncc1)NNC(=O)N1Cc2ccccc2Oc2ccc(Cl)cc21 | -2.1% (inactive) |
| CN1C2CC(OC(=O)[C@H](CO)c3ccccc3)CC1C1OC12 (some centres not stated) | -2.78% (inactive) |
| CN(C)CCC(c1ccc(Br)cc1)c1ccccn1 (configuration not stated) | -3.12% (inactive) |
| Cn1cc(C(F)(F)F)nc1-c1ccc(OCC(O)CNCCOc2ccc(O)c(C(N)=O)c2)cc1 (configuration not stated) | -2.63% (inactive) |
| COC(=O)[C@H](NC(=O)c1cc(-c2ccccc2)nc2ccccc12)c1ccccc1 | -1.05% (inactive) |
| COc1ccccc1N1CCN(CCN(C(=O)C2CCCCC2)c2ccccn2)CC1 | -9.41% (inactive) |
| c1ccc(CN2CCC3(CCCc4ccccc43)CC2)cc1 | -13.7% (inactive) |
| C[C@@H](CN1CCC(Cc2ccccc2)CC1)[C@@H](O)c1ccc(O)cc1 | 4.89% (inactive) |
| COCCOc1cc2ncnc(Cl)c2cc1OCCOC | -6.76% (inactive) |
| N=C(N)c1ccc(OCCCCCOc2ccc(C(=N)N)cc2)cc1 (tested in a mixture with another compound) | -5.75% (inactive) |
| O=c1ccc2ccc(O)c(O)c2o1 | 4.86% (inactive) |
| C[C@@]1(C2CCCC2)Cc2cc(OCC(=O)O)c(Cl)c(Cl)c2C1=O | -15.9% (inactive) |
| CNC(=O)[C@H]1O[C@@H](n2cnc3c(NCc4cccc(I)c4)ncnc32)[C@H](O)C1O (some centres not stated) | -1.81% (inactive) |
| CCC1(O)CC2CN(CCc3c([nH]c4ccccc34)[C@@](C(=O)OC)(c3cc4c(cc3OC)N(C)C3[C@]45CCN4CC=C[C@@](CC)([C@@H](OC(C)=O)[C@]3(O)C(=O)OC)[C@H]45)C2)C1 (some centres not stated) | -20.7% (inactive) |
| O=C(Nc1ccc2c(c1)CCN(Cc1ncn[nH]1)C2)c1ccccc1-c1ccc(C(F)(F)F)cc1 | -7.22% (inactive) |
| COc1cccc(OC)c1OCCNCC1COc2ccccc2O1 (configuration not stated) | -9.63% (inactive) |
| c1ccc2c(c1)CC(N1CCN(c3cccc4c3OCCO4)CC1)C2 | -7.33% (inactive) |
| CC(C)NC[C@H](O)COc1cccc2[nH]ccc12 | 12.5% (inactive) |
| O=[N+]([O-])c1ccc(CNc2nc(NCc3cccc(C(F)(F)F)c3)nc3nc[nH]c23)cc1 | -19.3% (inactive) |
| c1ccc(C2CN3CCSC3=N2)cc1 (configuration not stated) | -6.08% (inactive) |
| C[C@]12C=CC(=O)C=C1CC[C@@H]1C2=CC[C@]2(C)[C@@H](C(=O)CN3CCN(c4cc(N5CCCC5)nc(N5CCCC5)n4)CC3)CC[C@@H]12 | -13.6% (inactive) |
| CC(C)NC[C@H](O)COc1cccc2ccccc12 | -15.9% (inactive) |
| NC(N)=NCc1cccc(I)c1 | -8.29% (inactive) |

Tested on: not listed separately
Experiment: qHTS assay to identify small molecule agonists of the estrogen related receptor signaling pathway with the pleiotropic PPARgamma coactivator (PGC) (AID 1224823); also: potency is read from the fitted curve at half-maximal effect
Conditions: ERR/PGC reporter cell line, luciferase agonist mode; series mostly up to 46.1 µM; activation: at the top concentration
Summary of the method: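 Luminescence readout (One-Glo, 30 min RT) from PGC/ERR cell line treated 18 h at 37 C with pin-tool-delivered DMSO compound solutions; cells plated 6 h before dosing. Quantitative HTS format.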

| Compound | activation | Potency |
| --- | --- | --- |
| Cn1c(=O)c2[nH]c(C3CCCC3)nc2n(C)c1=O | -1.33% (inactive) | – |
| O=C(CCSCc1ccco1)NNC(=O)N1Cc2ccccc2Oc2ccc(Cl)cc21 | -12.7% (inactive) | – |
| O=C1C2C=CC=CC2=NC(=S)N1CCN1CCC(=C(c2ccc(F)cc2)c2ccc(F)cc2)CC1 (configuration not stated) | -18.7% (inactive) | – |
| CCCc1c(-c2ccc(O)cc2)nn(-c2ccc(O)cc2)c1-c1ccc(O)cc1 | -10.8% (inactive) | – |
| c1ccc(C(NCc2cccnc2)(c2ccccc2)c2ccccc2)cc1 | -20.2% (inactive) | – |
| OCc1ccc(-c2nn(Cc3ccccc3)c3ccccc23)o1 | 9.61% (inactive) | – |
| CCN(CC)CCCCCCCCOC(=O)c1cc(OC)c(OC)c(OC)c1 | 4.83% (inactive) | – |
| O=c1ccc2c(OCCCCc3ccccc3)c3ccoc3cc2o1 | 1.22% (inactive) | – |
| O=C(CCc1ccncc1)NNC(=O)N1Cc2ccccc2Oc2ccc(Cl)cc21 | -8.44% (inactive) | – |
| COC(=O)[C@H](NC(=O)c1cc(-c2ccccc2)nc2ccccc12)c1ccccc1 | -7.58% (inactive) | – |
| c1ccc(CN2CCC3(CCCc4ccccc43)CC2)cc1 | -7.28% (inactive) | – |
| C[C@@H](CN1CCC(Cc2ccccc2)CC1)[C@@H](O)c1ccc(O)cc1 | -11.3% (inactive) | – |
| COCCOc1cc2ncnc(Cl)c2cc1OCCOC | -12.2% (inactive) | – |
| O=c1ccc2ccc(O)c(O)c2o1 | 11.4% (inactive) | – |
| CCCCCCN(CCCCCC)C(=O)Cc1c(-c2ccc(F)cc2)[nH]c2ccccc12 | -8.75% (inactive) | – |
| C[C@@]1(C2CCCC2)Cc2cc(OCC(=O)O)c(Cl)c(Cl)c2C1=O | -12.9% (inactive) | – |
| CNC(=O)[C@H]1O[C@@H](n2cnc3c(NCc4cccc(I)c4)ncnc32)[C@H](O)C1O (some centres not stated) | – | 0.944 µM (active) |
| CCC1(O)CC2CN(CCc3c([nH]c4ccccc34)[C@@](C(=O)OC)(c3cc4c(cc3OC)N(C)C3[C@]45CCN4CC=C[C@@](CC)([C@@H](OC(C)=O)[C@]3(O)C(=O)OC)[C@H]45)C2)C1 (some centres not stated) | -13.3% (inactive) | – |
| CCCCCCCC/C=C\CCCCCCCC(=O)NCCc1ccc(O)c(O)c1 | 9.5% (inactive) | – |
| O=C(Nc1ccc2c(c1)CCN(Cc1ncn[nH]1)C2)c1ccccc1-c1ccc(C(F)(F)F)cc1 | -11.4% (inactive) | – |
| CC(C)[C@H](NC(=O)OCc1ccccc1)C(=O)N[C@H](C=O)Cc1ccccc1 | -11.9% (inactive) | – |
| COc1cccc(OC)c1OCCNCC1COc2ccccc2O1 (configuration not stated) | -7.52% (inactive) | – |
| c1ccc2c(c1)CC(N1CCN(c3cccc4c3OCCO4)CC1)C2 | -6.53% (inactive) | – |
| O=[N+]([O-])c1ccc(CNc2nc(NCc3cccc(C(F)(F)F)c3)nc3nc[nH]c23)cc1 | -12.1% (inactive) | – |
| Clc1ccc(N2CCN(Cc3cc4ccccn4n3)CC2)cc1 | -14.2% (inactive) | – |
| C[C@]12C=CC(=O)C=C1CC[C@@H]1C2=CC[C@]2(C)[C@@H](C(=O)CN3CCN(c4cc(N5CCCC5)nc(N5CCCC5)n4)CC3)CC[C@@H]12 | -9.72% (inactive) | – |
| CN1CCc2cccc3c2C1Cc1ccc(O)c(O)c1-3 (configuration not stated) | -24.5% (inactive) | – |
| NC(N)=NCc1cccc(I)c1 | -13.9% (inactive) | – |
